The source of these data is PubChem BioAssay (NCATS).

Experiment [1] concerns the target Arylsulfatase A (Homo sapiens) (UniProt P15289). As to the kind of experiment: qHTS screen for enhancers of Arylsulfatase A (ASA1): LOPAC Validation Assay (AID 720538). The settings on record: outcome: dose series up to 57.5 µM. In outline: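 Read-out: fluorescence at Ex=525/Em=598 nm after 1N NaOH final stop. Patient fibroblasts carrying ASA-I179S had 48h compound exposure, then 14h room-temperature pNCS hydrolysis (0.5mM final) in lysis buffer. Signal increase = enhanced activity.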

Experiment [2] in a line: qHTS for compounds that reverse cellular toxicity of Amyloid beta (A-beta) peptide in yeast: LOPAC Validation Assay (AID 720559).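 Note: plate controls were DMSO for no effect and equimolar ferric chloride plus clioquinol rescue for full effect.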 In outline: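 OD600 growth readout after 48 hr at 30 C; A-beta-toxic yeast plus pinned compounds in medium. Normalization: DMSO = negative, equimolar FeCl3 + clioquinol = positive.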
The nature of experiment [3]: qHTS for Activators of Parkin Expression: LOPAC Validation Assay (NLuc Reporter) (AID 720572). In outline:
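NLuc signal, read 10 min after reagent and following a prior FLuc read, is normalized to DMSO (0) and positive controls (100%). Cells: neuronal Parkin-promoter coincidence reporter line; compounds tested 7-point, 24 h, 37 C, 5% CO2.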

Experiment [4] can be described thus: qHTS for Activators of Parkin Expression: LOPAC Validation Assay (FLuc Reporter) (AID 720573). The method, boiled down: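 FLuc luminescence read-out from a neuronal line expressing a Parkin-promoter-driven coincidence reporter. Cells treated 24 h at 37 C, 5% CO2 with compounds at 7 concentrations; signal increase normalized to DMSO and positive control.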
Experiment [5] concerns the target T1, Hexokinase-4 (Homo sapiens) + Glucokinase regulatory protein (Homo sapiens) (UniProt P35557+Q14397). The experiment is described as follows: qHTS assay for inhibitors of recombinant human GCK-GKRP interaction: Diaphorase-coupled assay (AID 743205). In outline: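 Resorufin fluorescence (525/590 nm), read each minute over 30 min, reports GCK activity coupled via G6PDH and diaphorase. Reaction: 10 nM GST-GCK, 10 nM FLAG-GKRP, 5 mM glucose, 0.4 mM ATP, 0.15 mM NADP+, 0.1 mM resazurin.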

The target in experiment [6] is T1, Hexokinase-4 (Homo sapiens) + Glucokinase regulatory protein (Homo sapiens). As to the kind of experiment: qHTS assay for inhibitors of recombinant human GCK-GKRP interaction: ADP-Glo assay (AID 743206).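 Note: plate controls were DMSO plus enzyme for no effect and no enzyme for full effect.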 The method, boiled down: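 Pin-transferred compounds meet a 15 nM GST-GCK/15 nM FLAG-GKRP/2 uM S6P mix (dispense concentrations). ATP is then added to 0.4 mM final with 5 mM glucose, and the reaction runs 60 min at room temperature. ADP is quantified luminescently.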

The target is the same in experiment [7]. The experiment is described as follows: qHTS assay for inhibitors of recombinant human GCK-GKRP interaction: HTRF assay (AID 743207).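 Note: 0% = DMSO with GCK present and -100% = DMSO wells lacking GCK.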 The method, boiled down:
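HTRF read-out (ex 320 nm; 615/665 nm emission) after 60 min RT equilibration of 5 nM GST-GCK, 5 nM FLAG-GKRP, 2 uM S6P, compound and anti-FLAG/anti-GST detection antibodies; signal normalized between DMSO wells with and without GCK.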

Experiment [8] in a line: qHTS Assay for Identifying Gametocytocidal Compounds (AID 743244).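 Note: % is set by controls: 0 for no effect and ±100 for the full control effect; actives lower the fluorescent signal which means gametocytes are killed.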 The settings on record: P. falciparum 3D7 stage III-V gametocytes, alamarBlue, 72 h; max response: stronger effect = lower value. In outline:
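A resazurin-based viability read-out was applied to mature P. falciparum gametocytes: 72 h compound treatment, then 24 h dye incubation, with falling fluorescence signalling gametocytocidal effect.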

Experiment [9] can be described thus: qHTS profiling of the MIPE4 collection as inhibitors of Plasmodium falciparum (3D7) proliferation (AID 743344; call rule not given here;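 note: scaled between DMSO vehicle wells and 0.29 µM artemisinin as full inhibition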). The settings on record: P. falciparum 3D7 in erythrocytes, SYBR Green DNA fluorescence, 72 h; at 28.5 µM (top of the series) unless noted. In outline: (§1)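 Parasite DNA was quantified by SYBR Green I fluorescence (ex 485, em 535 nm) after overnight lysis in saponin/Triton buffer at room temperature. Cultures at 0.3% parasitemia and 2.5% hematocrit were first exposed to compound for 72 h at 37 C; signals were normalised to artemisinin (0.29 uM) and vehicle wells.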

Experiment [10] is described as follows: qHTS profiling of the MIPE4 collection as inhibitors of Plasmodium falciparum (DD2) proliferation (AID 743345; call rule not given here). The settings on record: P. falciparum Dd2 in erythrocytes, SYBR Green DNA, 72 h; at 28.5 µM (top of the series) unless noted. The method, boiled down: as §1
The nature of experiment [11]: qHTS profiling of the MIPE4 collection as inhibitors of Plasmodium falciparum (DD2) proliferation (Rep 2) (AID 743346; call rule not given here). The settings on record: P. falciparum Dd2 in erythrocytes, SYBR Green DNA, 72 h; at 28.5 µM (top of the series) unless noted. The method, boiled down:
as §1

Experiment [12] can be described thus: qHTS assay for small molecule agonists of the antioxidant response element (ARE) signaling pathway measured by Nrf2-dependant transcriptional activity (AID 720636; active = well fitted curve in the direction sought with a large enough effect in the repeat runs; an effect the other way counts as inactive or inconclusive;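 note: HepG2 cells with an ARE-driven luciferase reporter; % of control where 0% means no effect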). The method, boiled down:
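First, ARE-luc HepG2 cells attached for 6 hr at 37 C in 1% dialyzed FBS medium. Next, compound or DMSO was added and incubated 16 hr. Finally, ONE-Glo reagent was added and luminescence measured after 30 min.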

Experiment [13] is described as follows: qHTS assay for small molecule antagonists of the retinoid-related orphan receptor gamma (ROR-gamma) signaling pathway - cell viability counter screen (AID 720652; active = well fitted curve in the direction sought with a large enough effect in the repeat runs; an effect the other way counts as inactive or inconclusive;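 note: CHO reporter cells with doxycycline-induced ROR-gamma expression; compound exposure lasted 16 hr before ATP read; % is set by controls: 0 for no effect and ±100 for the full control effect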). In outline:
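Steps: seed CHO cells bearing TET-inducible ROR and ROR response element-luciferase; rest 5 hr at 37 C; add compound, then doxycycline; incubate 16 hr; add CellTiter-Glo and read luminescence as ATP-based viability.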

A short description of experiment [14]: qHTS assay for small molecule agonists of the antioxidant response element (ARE) signaling pathway measured by Nrf2-dependant transcriptional activity - cell viability counter screen (AID 720653; active = well fitted curve in the direction sought with a large enough effect in the repeat runs; an effect the other way counts as inactive or inconclusive; note: % is set by controls: 0 for no effect and ±100 for the full control effect). The settings on record: ARE-bla HepG2 viability, CellTiter-Glo ATP luminescence, 16 h; max response: stronger effect = lower value. The method, boiled down:
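ARE-bla HepG2 cells treated with compounds for 16 h at 37C; this counter screen measures viability as intracellular ATP by CellTiter-Glo luminescence after 30 min at room temperature.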

The nature of experiment [15]: qHTS assay for cell viability of HEK293 cells (AID 743288). Note: % is set by controls: 0 for no effect and ±100 for the full control effect; nearly all actives have a fitted effect of over 50% in size. The settings on record: ATP luminescence (CellTiter-Glo), 18 h; max response: stronger effect = lower value. In outline: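 ATP luminescence (CellTiter-Glo) reports metabolically competent cell number after parental HEK293 cells, 2,000/well, were treated with DMSO-dissolved compounds for 18 h at 37 C; reagent incubation 30 min, room temperature.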

Experiment [16] is described as follows: qHTS assay for cell viability of the p53RE-bla HCT-116 cell line (AID 743292). Note: % is set by controls: 0 for no effect and ±100 for the full control effect; nearly all actives have a fitted effect of over 55% in size. The method, boiled down:
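Quantitative high-throughput format: compounds in DMSO were pinned onto p53RE-bla HCT-116 cells (4,000/well) and incubated 16 h at 37 C. Total intracellular ATP, read by CellTiter-Glo luminescence, reflects viable cell number.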

A short description of experiment [17]: qHTS profiling of the MIPE4 collection as inhibitors of Plasmodium falciparum (HB3) proliferation (AID 743347; call rule not given here;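 note: plate controls were DMSO vehicle wells for no effect and artemisinin wells for full effect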). The settings on record: P. falciparum HB3 in erythrocytes, SYBR Green DNA, 72 h; at 28.5 µM (top of the series) unless noted. The method, boiled down:
as §1

A short description of experiment [18]: qHTS profiling for inhibitors of Plasmodium falciparum (3D7) proliferation (AID 743322; call rule not given here;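 note: infected erythrocytes exposed to compound for 72 h before lysis; 100% = DMSO vehicle wells and 0% = 0.29 µM artemisinin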). The settings on record: P. falciparum 3D7 proliferation; at 28.7 µM (top of the series). The method, boiled down: as §1
The nature of experiment [19]: qHTS profiling for inhibitors of Plasmodium falciparum (DD2) proliferation (AID 743323; call rule not given here). The settings on record: lower = more inhibition; at 28.7 µM (top of the series). In outline:
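Parasite proliferation measured via DNA-dye fluorescence, as uninfected erythrocytes lack DNA. Cultures at 0.3% parasitemia and 2.5% hematocrit incubated 72 h with compound; signal scaled between vehicle and 0.29 uM artemisinin wells.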

Experiment [20] is described as follows: qHTS profiling for inhibitors of Plasmodium falciparum (HB3) proliferation (AID 743324).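 Note: 100% = DMSO vehicle wells and 0% = artemisinin-treated control wells.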 The settings on record: Plasmodium falciparum HB3 blood-stage proliferation; at 28.7 µM (top of the series). The method, boiled down: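 SYBR Green fluorescence (485 ex/535 em) of lysed cultures, incubated overnight at room temperature in the dark, quantifies parasite DNA. Infected erythrocytes at 0.3% parasitemia and 2.5% hematocrit were exposed 72 h; values normalized to DMSO and 0.29 uM artemisinin controls.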

Results filed as inconclusive are left out. Calls of active or inactive are those of the source. Unless noted, calls come from the whole dose curve; as a rule, active = well fitted curve in the direction sought with a large enough effect; inconclusive = small, poorly fitted or top-dose-only effect, or another doubt; inactive = no such curve, though single readings can be large; an effect the other way counts as inactive or inconclusive.

Chain of Arylsulfatase A (Homo sapiens) (P15289 whole entry, looked up): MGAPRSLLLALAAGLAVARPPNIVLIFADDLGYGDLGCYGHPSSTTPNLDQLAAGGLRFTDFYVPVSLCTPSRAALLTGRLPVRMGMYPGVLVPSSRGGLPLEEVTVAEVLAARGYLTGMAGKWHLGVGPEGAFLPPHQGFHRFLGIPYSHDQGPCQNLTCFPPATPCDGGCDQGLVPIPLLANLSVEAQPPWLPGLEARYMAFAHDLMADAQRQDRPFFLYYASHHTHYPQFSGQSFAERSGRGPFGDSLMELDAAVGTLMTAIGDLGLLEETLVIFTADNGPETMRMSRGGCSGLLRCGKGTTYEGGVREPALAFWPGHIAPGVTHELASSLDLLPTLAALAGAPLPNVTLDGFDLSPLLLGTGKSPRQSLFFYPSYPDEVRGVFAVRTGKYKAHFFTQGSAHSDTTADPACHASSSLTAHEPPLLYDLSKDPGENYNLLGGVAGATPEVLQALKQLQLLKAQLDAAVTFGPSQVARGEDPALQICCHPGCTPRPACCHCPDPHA
T1 sequence (P35557 whole entry, looked up): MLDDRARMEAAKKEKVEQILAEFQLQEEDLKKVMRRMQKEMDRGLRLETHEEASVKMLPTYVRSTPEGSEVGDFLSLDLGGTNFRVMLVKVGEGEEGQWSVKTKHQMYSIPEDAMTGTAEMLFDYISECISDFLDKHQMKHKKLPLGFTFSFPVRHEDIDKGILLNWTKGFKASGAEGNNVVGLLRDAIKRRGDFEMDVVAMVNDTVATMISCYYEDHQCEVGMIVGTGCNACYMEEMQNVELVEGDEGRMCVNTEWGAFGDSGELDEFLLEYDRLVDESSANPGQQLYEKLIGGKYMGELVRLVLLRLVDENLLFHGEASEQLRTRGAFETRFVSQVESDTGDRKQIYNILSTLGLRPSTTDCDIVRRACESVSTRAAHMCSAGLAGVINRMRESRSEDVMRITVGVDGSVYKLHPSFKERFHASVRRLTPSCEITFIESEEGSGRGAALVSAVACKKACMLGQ
T1 sequence (Q14397 whole entry, looked up): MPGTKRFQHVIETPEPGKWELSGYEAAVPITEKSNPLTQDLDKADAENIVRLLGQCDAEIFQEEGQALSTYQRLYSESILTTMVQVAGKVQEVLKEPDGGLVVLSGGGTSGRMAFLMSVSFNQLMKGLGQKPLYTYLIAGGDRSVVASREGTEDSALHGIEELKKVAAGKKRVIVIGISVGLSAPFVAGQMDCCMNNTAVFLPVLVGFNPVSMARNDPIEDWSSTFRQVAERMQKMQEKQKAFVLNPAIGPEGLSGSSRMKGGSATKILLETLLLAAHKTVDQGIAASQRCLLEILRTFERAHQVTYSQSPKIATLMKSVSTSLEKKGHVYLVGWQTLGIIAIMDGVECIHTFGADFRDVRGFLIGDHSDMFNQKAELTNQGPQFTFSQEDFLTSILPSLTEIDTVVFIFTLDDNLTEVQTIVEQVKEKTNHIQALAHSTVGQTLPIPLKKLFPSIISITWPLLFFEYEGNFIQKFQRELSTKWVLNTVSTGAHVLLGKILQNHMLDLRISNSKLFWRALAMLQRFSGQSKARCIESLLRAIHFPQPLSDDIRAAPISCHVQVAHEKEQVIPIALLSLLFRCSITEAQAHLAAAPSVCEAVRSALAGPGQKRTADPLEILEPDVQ

Turning to `CC1=C(C(=O)O)N2C(=O)[C@@H](NC(=O)C(N)c3ccccc3)[C@H]2SC1` (stereo partly specified), the result in [1], in experiment [2], in experiment [3], in [4], in [5] and in experiment [6] was inactive. Further, the outcome in [7] was inactive. Also, the max response in experiment [8] is 7.37% (inactive). For the same molecule, the parasite growth, % of DMSO control in [9] is 101%. For the same molecule, the parasite growth remaining, % of DMSO control (lower = more inhibition) in experiment [10] came out at 95.4%. For the same molecule, the parasite growth, % of control (lower = inhibition) in experiment [11] turned out to be 151%.
With `NNC(=O)c1ccncc1`, the result in [12] was inactive. Moreover, the Potency entry in experiment [13] and in experiment [16] was “inactive” throughout. Moreover, the max response in experiment [14] is -4.52% (inactive); in experiment [8] it was -1.22% (inactive); in experiment [15] it was -4% (inactive). Moreover, the parasite growth, % of DMSO control in [9] turned out to be 5.29%. The parasite growth remaining, % of DMSO control (lower = more inhibition) in [10] amounted to 8.99%. The parasite growth, % of control (lower = inhibition) in experiment [11] came out at 8.5%. In addition, in [17], the growth, % of control turned out to be 2.55%.
On to `OC(Cn1cncn1)(Cn1cncn1)c1ccc(F)cc1F`, for which the molecule was classed as inactive in experiment [12]. Moreover, the max response in experiment [14] was 0.0873% (inactive); in experiment [8], -0.14% (inactive); in experiment [15], -6.93% (inactive). Also, the Potency entry in experiment [16] is “inactive”. Further, the parasite growth remaining, % of DMSO control (lower = more inhibition) in [10] was found to be 101%.
With `Cc1ccc(S(=O)(=O)N[C@@H](Cc2ccccc2)C(=O)CCl)cc1`, the outcome in [1], in experiment [2], in experiment [3], in experiment [4], in experiment [5] and in experiment [6] was inactive. Further, the result in experiment [7] was inactive. Also, the max response in [8] is 11.5% (inactive). Moreover, in experiment [9], the parasite growth, % of DMSO control turned out to be 90.3%. The parasite growth remaining, % of DMSO control (lower = more inhibition) in [10] came out at 91.3%. The parasite growth, % of control (lower = inhibition) in [11] turned out to be 79.2%.
As to `COc1cc2ncnc(Nc3cccc(Cl)c3)c2cc1OC`, the result in [1], in [2], in experiment [3], in experiment [4], in experiment [5] and in experiment [6] was inactive. In experiment [7], the outcome was inactive. Besides, in experiment [8], the max response is 13.8% (inactive). In [9], the parasite growth, % of DMSO control was 8.74%. For the same molecule, in [10], the parasite growth remaining, % of DMSO control (lower = more inhibition) was determined as 27%. Also, the parasite growth, % of control (lower = inhibition) in [11] is 24.1%. In addition, the growth, % of control in experiment [17] was 4.11%.
For the molecule `CCN1CCCC1CNC(=O)c1cc(S(N)(=O)=O)ccc1OC` (stereo unspecified), the outcome in [1], in [2], in experiment [3], in experiment [4], in [5] and in experiment [6] was inactive. The result in experiment [7] was inactive. Further, the max response in experiment [8] is 13% (inactive). Also, the parasite growth, % of DMSO control in experiment [9] was 101%. In [10], the parasite growth remaining, % of DMSO control (lower = more inhibition) turned out to be 90.1%. Besides, in experiment [11], the parasite growth, % of control (lower = inhibition) was determined as 41.9%.
`CCCCS(=N)(=O)CCC(N)C(=O)O` (stereo unspecified): the outcome in experiment [1], in [2], in experiment [3], in experiment [4], in experiment [5] and in [6] was inactive. Besides, in [7], the outcome was inactive. For the same molecule, in [8], the max response is -16.7% (inactive). Besides, the remaining parasite growth % (stronger effect = lower value) in experiment [18] was determined as 88.1%. Also, the activity, percent of control in experiment [19] was determined as 31.7%. In experiment [20], this molecule registered a remaining proliferation (% of control), lower = more inhibition of 88%. The parasite growth, % of DMSO control in [9] stood at 102%. In [10], the parasite growth remaining, % of DMSO control (lower = more inhibition) was determined as 94.1%. In experiment [11], the parasite growth, % of control (lower = inhibition) came out at 193%. The molecule also yielded a growth, % of control in experiment [17] of 102%.
